# Reference: the supplement of paper PMC7411054
# Columns and labels:
# Conditions in all cases: treatment time: 24 h
# [1] = test system: A549-ACTB-RAB5A; assay: lowest phenotypically active concentration; higher = less potent
# Method in brief: (§1)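 Each of fifteen gene-edited A549, HepG2 and WPMY1 reporter lines, marked with BFP for segmentation and GFP and RFP/FusionRed, was treated in four wells at 0.3, 1, 3 or 9 µM for 24 h prior to live imaging. Normalisation of per-well live-cell features used solvent control wells. Deviation needed ≥3 of 4 wells beyond the 95th percentile of control Euclidean distances, and reproducibility needed a median replicate Pearson correlation above the 95th percentile of non-replicates. Both were required for phenotypic activity.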
# [2] = test system: A549-GM130-SQSTM1; assay: as above
# Method in brief: as §1
# [3] = test system: HepG2-ACTB-RAB5A; assay: as above
# Method in brief: as §1
# [4] = test system: WPMY1-CANX-COX4; assay: as above
# Method in brief: as §1
# [5] = test system: WPMY1-GM130-SQSTM1; assay: as above
# Method in brief: as §1
# [6] = test system: A549-ACTB-RAB5A; assay: phenotypically active (imaging signature differs from DMSO and reproducible) at any of 0.3-9 uM (binary (1 = active, 0 = inactive)); higher = active
# Method in brief: as §1
# [7] = test system: A549-CANX-COX4; assay: as above
# Method in brief: as §1
# [8] = test system: A549-GM130-SQSTM1; assay: as above
# Method in brief: as §1
# [9] = test system: A549-TP53BP1-CLTA; assay: as above
# Method in brief: as §1
# [10] = test system: A549-TUBA1B-RELA; assay: as above
# Method in brief: as §1
# [11] = test system: HepG2-ACTB-RAB5A; assay: as above
# Method in brief: as §1
# [12] = test system: HepG2-CANX-COX4; assay: as above
# Method in brief: as §1
# [13] = test system: HepG2-GM130-SQSTM1; assay: as above
# Method in brief: as §1
# [14] = test system: HepG2-TP53BP1-CLTA; assay: as above
# Method in brief: as §1
# [15] = test system: HepG2-TUBA1B-RELA; assay: as above
# Method in brief: as §1
# [16] = test system: WPMY1-ACTB-RAB5A; assay: as above
# Method in brief: as §1
# [17] = test system: WPMY1-CANX-COX4; assay: as above
# Method in brief: as §1
# [18] = test system: WPMY1-GM130-SQSTM1; assay: as above
# Method in brief: as §1
# [19] = test system: WPMY1-TP53BP1-CLTA; assay: as above
# Method in brief: as §1
# [20] = test system: WPMY1-TUBA1B-RELA; assay: as above
# Method in brief: as §1
SMILES,lowest phenotypically active concentration [1],lowest phenotypically active concentration [2],lowest phenotypically active concentration [3],lowest phenotypically active concentration [4],lowest phenotypically active concentration [5],phenotypically active [6],phenotypically active [7],phenotypically active [8],phenotypically active [9],phenotypically active [10],phenotypically active [11],phenotypically active [12],phenotypically active [13],phenotypically active [14],phenotypically active [15],phenotypically active [16],phenotypically active [17],phenotypically active [18],phenotypically active [19],phenotypically active [20]
"CCCCCCCCCCCCC/C=C/[C@@H](O)[C@H](CO)N(C)C [N,N-Dimethylsphingosine]",3 µM,1 µM,3 µM,3 µM,3 µM,1 (active),0 (inactive),1 (active),0 (inactive),1 (active),1 (active),1 (active),1 (active),1 (active),1 (active),1 (active),1 (active),1 (active),1 (active),1 (active)
O=C(CCCN1CCC(O)(c2ccc(Cl)cc2)CC1)c1ccc(F)cc1 [haloperidol],3 µM,9 µM,9 µM,–,9 µM,1 (active),0 (inactive),1 (active),0 (inactive),1 (active),1 (active),0 (inactive),1 (active),1 (active),1 (active),0 (inactive),0 (inactive),1 (active),0 (inactive),0 (inactive)
COc1cc2c(cc1OCCCN1CCCC1)N=C(N)C21CCC1,9 µM,9 µM,–,–,–,1 (active),0 (inactive),1 (active),0 (inactive),1 (active),0 (inactive),0 (inactive),0 (inactive),0 (inactive),0 (inactive),0 (inactive),0 (inactive),0 (inactive),0 (inactive),0 (inactive)
CC1=C(/C=C/C(C)=C\C=C\C(C)=C\C(=O)O)C(C)(C)CCC1 [tretinoin],3 µM,3 µM,1 µM,1 µM,≤ 0.3 µM,1 (active),0 (inactive),1 (active),0 (inactive),1 (active),1 (active),1 (active),1 (active),0 (inactive),0 (inactive),1 (active),1 (active),1 (active),1 (active),1 (active)
CN1C(=O)/C(=C2/Nc3ccccc3/C2=N/O)c2ccc(Br)cc21,≤ 0.3 µM,≤ 0.3 µM,≤ 0.3 µM,9 µM,≤ 0.3 µM,1 (active),0 (inactive),1 (active),0 (inactive),1 (active),1 (active),1 (active),0 (inactive),0 (inactive),0 (inactive),1 (active),1 (active),1 (active),0 (inactive),0 (inactive)
